What follows are molecules tested against Chromo domain-containing protein 1 (Saccharomyces cerevisiae (strain ATCC 204508 / S288c) (Baker's yeast)) (UniProt P32657) (assay: ScCHD-1 Enzyme Inhibition Assay). Conditions: 30 µM.
Chain of Chromo domain-containing protein 1 (Saccharomyces cerevisiae (strain ATCC 204508 / S288c) (Baker's yeast)) (P32657 whole entry, the tested form may be a part): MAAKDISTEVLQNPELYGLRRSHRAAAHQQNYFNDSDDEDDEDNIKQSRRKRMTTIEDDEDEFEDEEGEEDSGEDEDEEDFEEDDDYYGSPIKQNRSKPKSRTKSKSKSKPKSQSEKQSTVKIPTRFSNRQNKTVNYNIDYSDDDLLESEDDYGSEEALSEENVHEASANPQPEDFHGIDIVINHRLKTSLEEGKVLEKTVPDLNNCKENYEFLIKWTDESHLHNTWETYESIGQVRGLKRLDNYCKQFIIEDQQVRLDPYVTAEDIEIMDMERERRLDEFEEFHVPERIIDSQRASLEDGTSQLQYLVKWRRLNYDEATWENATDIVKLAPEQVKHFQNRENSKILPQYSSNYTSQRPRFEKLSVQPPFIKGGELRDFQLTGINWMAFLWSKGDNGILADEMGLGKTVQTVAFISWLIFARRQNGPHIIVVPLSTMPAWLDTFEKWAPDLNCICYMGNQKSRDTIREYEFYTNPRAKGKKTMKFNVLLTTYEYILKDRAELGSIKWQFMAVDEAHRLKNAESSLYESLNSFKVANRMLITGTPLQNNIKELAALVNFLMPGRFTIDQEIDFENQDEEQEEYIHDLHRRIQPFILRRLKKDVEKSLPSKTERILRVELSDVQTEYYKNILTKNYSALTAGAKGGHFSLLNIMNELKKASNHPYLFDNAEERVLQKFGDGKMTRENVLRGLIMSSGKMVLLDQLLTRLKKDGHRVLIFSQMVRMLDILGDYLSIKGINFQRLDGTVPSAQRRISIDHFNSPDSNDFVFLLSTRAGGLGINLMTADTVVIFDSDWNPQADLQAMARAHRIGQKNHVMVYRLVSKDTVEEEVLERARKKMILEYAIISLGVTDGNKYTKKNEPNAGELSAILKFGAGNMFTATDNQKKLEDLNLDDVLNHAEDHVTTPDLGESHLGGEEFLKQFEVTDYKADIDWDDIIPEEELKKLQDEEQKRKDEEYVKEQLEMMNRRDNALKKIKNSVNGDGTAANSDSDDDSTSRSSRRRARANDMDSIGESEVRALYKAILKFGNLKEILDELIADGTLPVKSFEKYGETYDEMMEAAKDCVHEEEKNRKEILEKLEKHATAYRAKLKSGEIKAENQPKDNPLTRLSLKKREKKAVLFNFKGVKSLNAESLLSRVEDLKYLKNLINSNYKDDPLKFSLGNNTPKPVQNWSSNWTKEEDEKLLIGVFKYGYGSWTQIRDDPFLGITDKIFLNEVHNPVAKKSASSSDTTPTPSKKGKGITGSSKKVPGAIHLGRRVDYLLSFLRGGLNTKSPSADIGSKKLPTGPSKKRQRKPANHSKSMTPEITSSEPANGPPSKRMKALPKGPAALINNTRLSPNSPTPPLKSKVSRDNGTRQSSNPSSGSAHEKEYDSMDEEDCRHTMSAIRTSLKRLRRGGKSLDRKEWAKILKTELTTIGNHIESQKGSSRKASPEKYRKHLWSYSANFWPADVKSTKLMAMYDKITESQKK
Type: functional
Design: scale not given: in the data most compounds retested in dose-response had high values
O=C(CN1CCCCC1Cn1cccn1)NC1CCN(C2CC2)CC1 (stereo unspecified) was tested, and the Percent Effect was -1.27%. With COCC1CC2(CCN(C(=O)c3cc(C)oc3C)CC2)CN1C(C)C (stereo unspecified) the Percent Effect was -7%. For CCCN(CC(=O)NC)C(=O)c1ccc(-c2ccsc2)nc1C, the Percent Effect was 91%. Molecule COCCN1C[C@H]2CC[C@@]3(N=C(C)N(CC4CC4)C3=O)[C@H]2C1 has a Percent Effect of 1.06%. With CCO[C@@H]1CC[C@H]2[C@H]1OCCN2C(=O)C1CCOCC1 the Percent Effect was -4.28%. O=C(c1cccnc1-n1cccn1)N1CCN(CC2CC2)CC1 gave a Percent Effect of -1.18%.
